In PubChem BioAssay (Tox21):
Results filed as inconclusive are left out. Active and inactive are the calls of the source. Unless noted, calls follow the shape of the dose curve; as a rule, active = well fitted curve in the direction sought with a large enough effect in the repeat runs; inconclusive = weak or mixed curves; inactive = no such curve, though single readings can be large; an effect the other way counts as inactive or inconclusive.

Experiments:
[1] = qHTS assay to identify small molecule agonists of the androgen receptor (AR) signaling pathway in the presence of an antagonist - cell viability counter screen (AID 1259379);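 also: MDA-kb2 human breast cancer cells carrying an MMTV luciferase reporter; series mostly up to about 92 µM; nearly all actives have a fitted effect of over 25% in size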
Procedure, shortened: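 MDA-kb2 viability measured by CellTiter-Fluor fluorescence in the same wells as the luciferase signal; nilutamide 3.0uM final; 15-point compound titration; 16 hr at 37C.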

[2] = qHTS assay to identify small molecule agonists of the estrogen receptor beta (ER-beta) signaling pathway - cell viability counter screen (AID 1259380); also: nearly all actives have a fitted effect of over 30% in size
Procedure, shortened: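 Measured: luminescence from CellTiter-Glo after 30 min at room temperature, added to wells already read for the LiveBLAzer FRET reporter (2 hr substrate); ER-beta-UAS-bla HEK293T cells had 16 hr compound treatment at 37C, 5% CO2.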

[3] = molecular target: Androgen receptor (Homo sapiens) (UniProt P10275); experiment: qHTS assay to identify small molecule agonists of the androgen receptor (AR) signaling pathway in the presence of an antagonist (AID 1259381; calls by dose curve; also: nearly all actives have a fitted effect of over 15% in size)
Androgen receptor (Homo sapiens), sequence (P10275 whole entry, looked up): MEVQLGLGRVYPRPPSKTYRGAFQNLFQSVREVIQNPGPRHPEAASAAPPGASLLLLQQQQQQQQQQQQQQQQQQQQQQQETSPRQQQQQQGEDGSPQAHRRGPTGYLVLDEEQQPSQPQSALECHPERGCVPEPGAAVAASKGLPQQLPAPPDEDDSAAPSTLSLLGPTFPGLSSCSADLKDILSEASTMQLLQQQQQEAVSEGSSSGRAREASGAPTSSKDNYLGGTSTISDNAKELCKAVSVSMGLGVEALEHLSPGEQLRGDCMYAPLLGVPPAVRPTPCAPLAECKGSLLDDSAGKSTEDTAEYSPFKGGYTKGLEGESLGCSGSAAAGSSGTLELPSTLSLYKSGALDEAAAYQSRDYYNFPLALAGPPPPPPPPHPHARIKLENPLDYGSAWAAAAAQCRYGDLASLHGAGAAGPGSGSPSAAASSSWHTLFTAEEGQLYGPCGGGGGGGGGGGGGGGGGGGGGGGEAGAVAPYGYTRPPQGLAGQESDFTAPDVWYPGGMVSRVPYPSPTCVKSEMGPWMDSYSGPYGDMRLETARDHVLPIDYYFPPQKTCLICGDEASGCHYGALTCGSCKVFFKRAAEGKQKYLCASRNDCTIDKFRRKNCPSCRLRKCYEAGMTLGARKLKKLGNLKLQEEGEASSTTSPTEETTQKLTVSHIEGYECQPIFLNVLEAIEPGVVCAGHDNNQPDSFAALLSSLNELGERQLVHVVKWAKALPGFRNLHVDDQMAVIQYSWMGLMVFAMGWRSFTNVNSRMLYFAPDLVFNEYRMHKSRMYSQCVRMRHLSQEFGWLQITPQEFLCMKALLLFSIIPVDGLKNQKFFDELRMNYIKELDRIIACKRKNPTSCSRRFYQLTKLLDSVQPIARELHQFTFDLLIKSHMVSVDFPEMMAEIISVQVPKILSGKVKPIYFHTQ
Procedure, shortened: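 Luminescent ONE-Glo read, 30min at room temperature, follows 16hr compound exposure (15 concentrations) of MDA-kb2 cells at 37C, 0% CO2, with nilutamide added at 3.0uM final.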

[4] = qHTS assay to identify small molecule antagonists of the estrogen receptor beta (ER-beta) signaling pathway - cell viability counter screen (AID 1259382);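 also: HEK293T cells carrying ER-beta-UAS-bla reporter stimulated with estradiol; series mostly up to about 92 µM; nearly all actives have a fitted effect of over 55% in size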
Procedure, shortened: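 Readout: luminescence, CellTiter-Glo, same wells as bla assay. System: ER-beta-UAS-bla GripTite HEK293T, 2% charcoal-stripped FBS. Exposure: compounds plus 1nM 17-beta-estradiol, 16 hr, 37C.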

[5] = qHTS assay to identify small molecule agonists or antagonists of the thyroid stimulating hormone receptor (TSHR) signaling pathway - wild type cell line counter screen (AID 1259384; calls by dose curve)
Procedure, shortened: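 Counter screen in untransfected Hek293: compounds (15-point titration, triplicate) plus phosphodiesterase inhibitor Ro20-1724 added after 18 h plating; 30 min RT. Intracellular cAMP via competitive d2/cryptate immunoassay, 1 h incubation.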

[6] = molecular target: Thyrotropin receptor (Homo sapiens) (UniProt P16473); experiment: qHTS assay to identify small molecule antagonists of the thyroid stimulating hormone receptor (TSHR) signaling pathway (AID 1259385; calls by dose curve; also: nearly all actives have a fitted effect of over 20% in size)
Thyrotropin receptor (Homo sapiens), sequence (P16473 whole entry, looked up): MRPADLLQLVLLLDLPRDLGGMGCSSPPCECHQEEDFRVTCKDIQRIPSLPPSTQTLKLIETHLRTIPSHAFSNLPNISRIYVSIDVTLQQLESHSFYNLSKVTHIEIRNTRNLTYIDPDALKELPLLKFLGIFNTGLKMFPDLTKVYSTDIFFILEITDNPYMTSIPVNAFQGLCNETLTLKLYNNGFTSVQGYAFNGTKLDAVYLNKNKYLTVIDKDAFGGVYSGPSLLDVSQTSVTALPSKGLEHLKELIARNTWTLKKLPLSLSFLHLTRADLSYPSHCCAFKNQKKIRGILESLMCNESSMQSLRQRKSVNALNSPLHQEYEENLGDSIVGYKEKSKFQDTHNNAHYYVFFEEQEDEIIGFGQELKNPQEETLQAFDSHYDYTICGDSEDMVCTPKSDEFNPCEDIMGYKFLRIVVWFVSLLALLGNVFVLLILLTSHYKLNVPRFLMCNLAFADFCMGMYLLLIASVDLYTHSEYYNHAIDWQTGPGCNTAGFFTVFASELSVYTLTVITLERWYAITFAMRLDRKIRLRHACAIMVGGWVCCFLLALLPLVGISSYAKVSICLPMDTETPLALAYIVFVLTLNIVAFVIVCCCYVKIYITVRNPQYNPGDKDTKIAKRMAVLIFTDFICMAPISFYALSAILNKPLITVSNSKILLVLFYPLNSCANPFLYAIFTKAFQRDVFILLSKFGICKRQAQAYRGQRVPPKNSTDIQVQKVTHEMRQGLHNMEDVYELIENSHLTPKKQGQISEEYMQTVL
Procedure, shortened: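 Antagonist mode: compound-treated TSHR-expressing HEK293 cells were stimulated with 1.5 ng/mL TSH (final) in presence of Ro20-1724 for 30 min at RT. HTRF cAMP detection after 1 h; each compound tested at 15 concentrations, triplicate.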

[7] = qHTS assay to identify small molecule agonists of the estrogen receptor alpha (ER-alpha) signaling pathway in the presence of an antagonist - cell viability counter screen (AID 1259386);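 also: series mostly up to about 92 µM; cells exposed to compounds for 22 h at 37 °C before the viability read; nearly all actives have a fitted effect of over 30% in size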
Procedure, shortened: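 The test measures whether compounds kill ER-alpha reporter cells (VM7Luc4E2) under antagonist co-treatment (ICI-182,780, 10.0nM). Fluorescence from CellTiter-Fluor is read after a 22hr exposure.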

[8] = molecular target: Progesterone receptor (Homo sapiens) (UniProt P06401); experiment: qHTS assay to identify small molecule agonists of the progesterone receptor (PR) signaling pathway (AID 1346784; calls by dose curve; also: nearly all actives have a fitted effect of over 30% in size)
Progesterone receptor (Homo sapiens), sequence (P06401 whole entry, looked up): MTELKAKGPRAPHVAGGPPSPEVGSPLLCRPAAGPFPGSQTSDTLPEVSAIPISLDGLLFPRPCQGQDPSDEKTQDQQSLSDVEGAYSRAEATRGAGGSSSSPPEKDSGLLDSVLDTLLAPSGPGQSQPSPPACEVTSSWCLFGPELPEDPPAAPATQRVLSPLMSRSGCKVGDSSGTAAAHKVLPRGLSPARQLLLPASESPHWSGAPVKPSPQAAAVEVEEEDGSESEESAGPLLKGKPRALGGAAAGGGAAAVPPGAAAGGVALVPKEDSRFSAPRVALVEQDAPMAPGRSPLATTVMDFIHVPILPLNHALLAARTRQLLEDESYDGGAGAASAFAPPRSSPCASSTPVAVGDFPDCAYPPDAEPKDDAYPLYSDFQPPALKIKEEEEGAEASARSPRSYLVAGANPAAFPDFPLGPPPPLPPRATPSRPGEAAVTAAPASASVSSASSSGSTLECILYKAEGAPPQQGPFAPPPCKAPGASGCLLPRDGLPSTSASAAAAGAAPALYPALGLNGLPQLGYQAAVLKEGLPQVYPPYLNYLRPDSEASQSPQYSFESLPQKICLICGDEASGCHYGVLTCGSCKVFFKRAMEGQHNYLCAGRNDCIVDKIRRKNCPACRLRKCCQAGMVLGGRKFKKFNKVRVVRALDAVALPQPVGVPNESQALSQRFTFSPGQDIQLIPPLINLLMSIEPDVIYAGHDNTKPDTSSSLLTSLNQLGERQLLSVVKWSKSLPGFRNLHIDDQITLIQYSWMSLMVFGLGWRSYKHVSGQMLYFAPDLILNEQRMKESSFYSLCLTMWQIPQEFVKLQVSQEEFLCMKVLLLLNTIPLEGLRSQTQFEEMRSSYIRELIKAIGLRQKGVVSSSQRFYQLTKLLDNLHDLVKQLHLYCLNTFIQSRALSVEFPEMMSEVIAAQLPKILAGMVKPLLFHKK
Procedure, shortened: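 Reporter assay, GripTite PR-UAS-bla HEK 293T cells: 16 hr exposure to DMSO-dissolved compounds at 37C, 5% CO2, in steroid-depleted (2% charcoal-stripped FBS) medium; beta-lactamase measured by FRET fluorescence.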

[9] = molecular target: Progesterone receptor (Homo sapiens) (UniProt P06401); experiment: qHTS assay to identify small molecule antagonists of the progesterone receptor (PR) signaling pathway (AID 1346795; active = well fitted inhibition curve with a large enough effect in the signal ratio in the repeat runs, not every such curve was filed as active; the % refers to the signal ratio)
Procedure, shortened: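 Stimulus R5020 at 1 nM final; cells HEK293T PR-UAS-bla; medium with 2% charcoal-stripped FBS; compound exposure 16 hr at 37C, 5% CO2; detection by FRET beta-lactamase substrate, 2 hr, room temperature.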

[10] = qHTS assay to identify small molecule antagonists of the progesterone receptor (PR) signaling pathway - cell viability counter screen (AID 1346798); also: series mostly up to about 92 µM; nearly all actives have a fitted effect of over 50% in size
Procedure, shortened: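 In the same plates used for the beta-lactamase readout, cell viability of compound- and R5020-treated PR-UAS-bla HEK293T cells (16 hr, 37C) was assessed by CellTiter-Glo luminescence.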

[11] = qHTS assay to identify small molecule agonists of the progesterone receptor (PR) signaling pathway - cell viability counter screen (AID 1346799; calls by dose curve; also: nearly all actives have a fitted effect of over 45% in size)
Procedure, shortened: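 Multiplexed viability read: CellTiter-Glo luminescence, 30 min RT, following LiveBLAzer FRET measurement on PR-UAS-bla HEK293T cells exposed to compounds 16 hr.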

[12] = qHTS assay to identify small molecule antagonists of the TGF-beta/Smad signaling pathway - cell viability counter screen (AID 1346824); also: nearly all actives have a fitted effect of over 50% in size
Procedure, shortened: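 Cytotoxicity counter-screen run in the same wells as the beta-lactamase Smad reporter read: CellTiter-Glo luminescence after 30 min at room temperature. HEK 293T SBE-bla cells had 5 hr compound exposure at 37 C with TGF-beta1 (0.25 ng/mL stock).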

[13] = qHTS assay to identify small molecule agonists of the TGF-beta/Smad signaling pathway - cell viability counter screen (AID 1346829); also: top concentration of the series differs between compounds; nearly all actives have a fitted effect of over 45% in size
Procedure, shortened: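 Tox21 qHTS format: SBE-bla HEK 293T cells treated with DMSO-dissolved compounds for 5 hr; CellTiter-Glo luminescence after 30 min at room temperature.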

[14] = qHTS assay to identify small molecule agonists of the TGF-beta/Smad signaling pathway (AID 1346859; active = well fitted activation curve with a large enough effect in the signal ratio in the repeat runs, not every such curve was filed as active; the % refers to the signal ratio; also: series mostly up to about 77 µM)
Procedure, shortened: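 Screening used HEK 293T SBE-bla cells at 4,000/well. Test agents: 5 hr, 37 C. Detection: FRET substrate, 2 hr RT, then excitation 405 nm with emissions at 460 and 530 nm.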

[15] = molecular target: Thyrotropin-releasing hormone receptor (Homo sapiens) (UniProt P34981); experiment: qHTS assay to identify small molecule antagonists of the thyrotropin-releasing hormone receptor (TRHR) signaling pathway (AID 1346877; active = well fitted inhibition curve with a large enough effect in the repeat runs, not every such curve was filed as active; also: series mostly up to about 51 µM)
Thyrotropin-releasing hormone receptor (Homo sapiens), sequence (P34981 whole entry, looked up): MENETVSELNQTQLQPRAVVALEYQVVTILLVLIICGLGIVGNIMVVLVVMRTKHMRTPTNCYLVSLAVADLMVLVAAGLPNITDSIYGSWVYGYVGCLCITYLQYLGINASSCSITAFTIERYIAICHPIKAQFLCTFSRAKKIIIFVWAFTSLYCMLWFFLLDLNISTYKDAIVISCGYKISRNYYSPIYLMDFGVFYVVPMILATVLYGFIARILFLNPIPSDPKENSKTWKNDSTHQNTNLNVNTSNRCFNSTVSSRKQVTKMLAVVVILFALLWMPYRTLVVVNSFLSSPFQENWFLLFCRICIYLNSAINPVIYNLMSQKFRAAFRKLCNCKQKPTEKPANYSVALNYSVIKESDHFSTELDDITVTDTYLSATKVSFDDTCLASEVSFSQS
Procedure, shortened: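 Overnight-plated (18 h, 37 °C) HEK293 cells expressing TRHR were dye-loaded 2 h, treated with compound, then stimulated with TRH at 1 nM final. Fluorescence intensity was captured every second for 3 min.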

[16] = molecular target: Thyrotropin-releasing hormone receptor (Homo sapiens) (UniProt P34981); experiment: qHTS assay to identify small molecule agonists of the thyrotropin-releasing hormone receptor (TRHR) signaling pathway (AID 1346891; calls by dose curve; also: series mostly up to about 58 µM)
Procedure, shortened: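 Readout was intracellular calcium fluorescence in TRHR-Hek293 cells. Cells were incubated 18 h, dye-loaded 2 h at 37 °C, and treated with compound in agonist mode.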

[17] = Human pregnane X receptor (PXR) small molecule agonists, qHTS cell viability counter screen (AID 1346977); also: nearly all actives have a fitted effect of over 50% in size; also: potency is read from the fitted curve at half-maximal effect
Procedure, shortened: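 In each well, the PXR reporter HepG2 line was checked for viability: CellTiter-Fluor reagent added 23hr post-dosing, fluorescence read after 1hr incubation at 37C.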

[18] = molecular target: Estrogen receptor (Homo sapiens) (UniProt P03372); experiment: qHTS assay to identify small molecule agonists of the estrogen receptor alpha (ER-alpha) signaling pathway in the presence of an antagonist (AID 1259383; calls by dose curve; also: top concentration of the series differs between compounds; nearly all actives have a fitted effect of over 15% in size)
Estrogen receptor (Homo sapiens), sequence (P03372 whole entry, looked up): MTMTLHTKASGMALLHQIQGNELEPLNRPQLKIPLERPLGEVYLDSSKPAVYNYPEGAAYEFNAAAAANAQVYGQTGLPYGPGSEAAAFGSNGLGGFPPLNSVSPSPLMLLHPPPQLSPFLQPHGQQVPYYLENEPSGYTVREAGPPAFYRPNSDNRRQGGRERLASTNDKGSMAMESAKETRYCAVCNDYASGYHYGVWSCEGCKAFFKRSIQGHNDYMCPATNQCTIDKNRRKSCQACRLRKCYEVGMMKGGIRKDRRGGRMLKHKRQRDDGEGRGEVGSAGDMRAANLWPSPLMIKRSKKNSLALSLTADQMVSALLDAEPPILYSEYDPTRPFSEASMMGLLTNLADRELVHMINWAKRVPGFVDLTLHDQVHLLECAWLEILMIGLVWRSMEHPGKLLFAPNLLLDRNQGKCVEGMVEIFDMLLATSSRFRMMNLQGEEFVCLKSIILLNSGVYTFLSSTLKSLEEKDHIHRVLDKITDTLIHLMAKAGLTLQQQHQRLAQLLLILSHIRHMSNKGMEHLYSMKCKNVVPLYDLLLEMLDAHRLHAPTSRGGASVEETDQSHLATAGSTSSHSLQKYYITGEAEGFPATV
Procedure, shortened: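 Quantitative HTS confirmation: compounds titrated at 15 concentrations onto estrogen-deprived VM7Luc4E2 cells carrying a four-ERE luciferase construct, with ICI-182,780 present at 10.0nM final. Signal is luminescence after 22hr exposure.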

Measured: Potency

CC(Cl)C(=O)O (stereo not given)
inactive: [1] | [2] | [3] | [4] | [5] | [6] | [7] | [8] | [9] | [10] | [11] | [12] | [13] | [14] | [15] | [16] | [17]

Clc1ccccc1
inactive: [1] | [2] | [4] | [18] | [5] | [7] | [8] | [9] | [10] | [11] | [12] | [13] | [14] | [15] | [16]
active: [17] 26.9 µM

Cc1ccc2c(C)cccc2c1
inactive: [1] | [2] | [4] | [5] | [6] | [7] | [8] | [9] | [10] | [11] | [12] | [14] | [15] | [16] | [17]

Oc1cccc(Cl)c1
inactive: [1] | [2] | [4] | [18] | [5] | [7] | [8] | [9] | [10] | [11] | [13] | [14] | [15] | [16] | [17]

O=C(NC(=O)c1cc(F)c(F)cc1Cl)Nc1cc(F)ccc1N1CCC(C(=O)O)CC1
inactive: [1] | [2] | [4] | [18] | [5] | [6] | [7] | [8] | [9] | [12] | [13] | [14] | [15] | [16] | [17]

C#CC(O)(C=CCl)CC (stereo not given)
inactive: [1] | [2] | [3] | [4] | [6] | [8] | [9] | [11] | [12] | [13] | [14] | [17]

C1CS1
inactive: [1] | [2] | [4] | [18] | [5] | [6] | [8] | [9] | [10] | [11] | [12] | [13] | [14] | [15] | [16] | [17]

Nc1cccc2ccccc12
inactive: [1] | [2] | [4] | [18] | [5] | [6] | [7] | [8] | [10] | [11] | [12] | [14] | [15] | [16] | [17]

C=CCOCC1CO1 (stereo not given)
inactive: [1] | [2] | [4] | [5] | [6] | [7] | [8] | [9] | [11] | [12] | [13] | [14] | [15] | [16] | [17]

C[N+]1(CCC(C(N)=O)(c2ccccc2)c2ccccc2)CCCCC1
inactive: [1] | [2] | [4] | [18] | [5] | [6] | [7] | [8] | [9] | [10] | [11] | [12] | [13] | [14] | [15] | [16] | [17]

CCCCC#N
inactive: [1] | [2] | [4] | [18] | [5] | [6] | [7] | [8] | [9] | [10] | [11] | [12] | [14] | [15] | [16] | [17]

O=C1NC(=O)C(=O)C(=O)N1
inactive: [1] | [2] | [4] | [18] | [5] | [6] | [7] | [8] | [9] | [10] | [11] | [12] | [13] | [14] | [17]

CCOP(=S)(OCC)SCSc1cc(Cl)ccc1Cl
inactive: [1] | [2] | [4] | [18] | [5] | [6] | [7] | [8] | [9] | [11] | [12] | [14] | [15] | [16] | [17]

O=C(O)c1cc(I)cc(I)c1I
inactive: [1] | [2] | [4] | [18] | [5] | [6] | [8] | [9] | [11] | [12] | [13] | [14] | [15] | [16] | [17]

CCOC(=O)NC(O)C(Cl)(Cl)Cl (stereo not given)
inactive: [1] | [2] | [4] | [18] | [5] | [6] | [7] | [8] | [9] | [10] | [11] | [12] | [13] | [14] | [17]

Cc1cccc(C)c1NC1=NCCCS1
inactive: [1] | [2] | [4] | [18] | [5] | [6] | [7] | [8] | [9] | [11] | [12] | [13] | [15] | [16] | [17]

CCN(C(C)=O)c1cccc(-c2ccnc3c(C#N)cnn23)c1
inactive: [1] | [2] | [4] | [5] | [6] | [7] | [8] | [9] | [10] | [11] | [12] | [13] | [14] | [15] | [16] | [17]
